Records with an inconclusive call do not appear. Where a call stands in place of a potency, no number is given. A number with no mark means an inactive call. The source made the active and inactive calls. Calls follow the shape of the dose curve; as a rule, active = well fitted inhibition curve with a large enough effect; inconclusive = small, poorly fitted or top-dose-only effect; inactive = no such curve, though single readings can be large or run the other way.

Cytochrome P450 3A7 (Homo sapiens), sequence (P24462 whole entry, looked up): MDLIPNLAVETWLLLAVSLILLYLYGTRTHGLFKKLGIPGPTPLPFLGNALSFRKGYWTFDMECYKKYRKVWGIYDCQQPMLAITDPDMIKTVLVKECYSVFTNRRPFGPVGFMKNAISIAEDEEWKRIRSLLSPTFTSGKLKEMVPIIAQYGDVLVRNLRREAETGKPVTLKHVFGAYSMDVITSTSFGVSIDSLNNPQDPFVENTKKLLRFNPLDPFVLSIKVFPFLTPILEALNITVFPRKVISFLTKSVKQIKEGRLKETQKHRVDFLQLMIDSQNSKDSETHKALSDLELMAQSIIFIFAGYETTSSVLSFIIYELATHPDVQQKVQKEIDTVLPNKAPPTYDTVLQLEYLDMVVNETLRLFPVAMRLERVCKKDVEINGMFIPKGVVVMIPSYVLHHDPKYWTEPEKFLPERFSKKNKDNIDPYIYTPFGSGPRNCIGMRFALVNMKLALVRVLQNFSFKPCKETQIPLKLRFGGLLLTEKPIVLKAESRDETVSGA

The experiment has as its target Cytochrome P450 3A7 (Homo sapiens) (UniProt P24462). Kind of experiment: Cytochrome P450 family 3 subfamily A member 7 (CYP3A7) small molecule antagonists: luciferase biochemical qHTS assay (AID 1963596). Also: nearly all actives have a fitted effect of over 40% in size. The conditions noted are these: P450-Glo CYP3A7 enzyme luminescence, 1 h; series mostly up to 57.4 µM. Put shortly:
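Compounds were screened in qHTS format for interference with CYP3A7 turnover of a proluciferin substrate. Reactions ran 1 h at room temperature after NADPH regeneration solution was added, then luciferin product was detected by luminescence.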
Background: qHTS replaces the single test concentration by a dilution series.
Regarding `Cc1cc(=O)n(-c2ccccc2)n1C`, the Potency entry is “inactive”.

Regarding `CCCC(=O)O[C@]1(C(=O)CO)CC[C@H]2[C@@H]3CCC4=CC(=O)CC[C@]4(C)[C@H]3[C@@H](O)C[C@@]21C`, the Potency result was “inactive”. With `CC(=O)OCC(=O)Nc1cc(C#N)cc(NC(=O)COC(C)=O)c1Cl`, the Potency entry is “inactive”. With `O=C(O)c1ccccc1OP(=O)(O)O`, the Potency entry was “inactive”. Turning to `COCCc1ccc(OCC2CO2)cc1` (configuration not stated), the Potency result was “inactive”. The same measure, in the same setting: to `CCOc1cc2ncc(C#N)c(Nc3ccc(F)c(Cl)c3)c2cc1NC(=O)/C=C/CN(C)C` belongs “inactive”; to `C[C@@H](O)[C@H]1C(=O)N2C(C(=O)O)=C(S[C@@H]3CN[C@H](C(=O)N(C)C)C3)[C@H](C)[C@H]12`, “inactive”.

For the molecule `Cc1cc(NS(=O)(=O)c2ccc(N)cc2)nc(C)n1`, the Potency result is “inactive”. In the case of `NC(=O)CCCCC1CCSS1` (configuration not stated), the Potency result is “inactive”. Still for that read-out and setting: for `O=c1[nH]c(=O)n([C@H]2C[C@H](O)[C@@H](CO)O2)cc1Br` the value was “inactive”; for `CCOc1ccc(C(=O)OCCN(CC)CC)cc1`, “inactive”; for `NS(=O)(=O)c1ccc(Cl)c(S(N)(=O)=O)c1`, “inactive”. As to `COc1cc(C(=O)NCc2ccc(OCCN(C)C)cc2)cc(OC)c1OC`, the Potency result is “inactive”.

As for `CCCN(CCC)CCc1cccc2c1CC(=O)N2`, the Potency result is “inactive”. Take `O=C(O)Cc1cccc(-c2cc(CCCCCCc3ccc(O[C@H]4O[C@H](CO)[C@@H](O)[C@H](O)[C@@H]4O)c(-c4cccc(CC(=O)O)c4)c3)ccc2O[C@H]2O[C@H](CO)[C@@H](O)[C@H](O)[C@@H]2O)c1`: the activity change, negative = inhibition is -19.9% [at 0.91 µM]. On to `O=C(c1ccco1)N1CCNCC1`, for which the Potency entry was “inactive”. The same measure, in the same setting: for `O=C(c1ccccc1)C(O)c1ccccc1` (configuration not stated) the value was “inactive”.

The values are drawn from PubChem BioAssay (NCATS).
